# Compound activity as filed in PubChem.
# HCMV antiviral: inhibitors of human cytomegalovirus | HFF cells, HCMV-luciferase reporter, 72 h; hits give low values | activity change, negative = inhibition, % at 57.5 µM | actives 4.5% (n = 410,000); in the data active means activity change below about -60%; inconclusive means no clear call, values can overlap the other calls; inactive means above about -39%
#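 Screen run at 2 compound doses on HFFs infected with reporter HCMV, MOI 1 PFU/cell. Luciferase activity from cell lysates at 72 h post infection gave inhibition relative to buffer-only and Salinomycin wells.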
# Pf growth 48h: inhibits P. falciparum growth in the first generation, 48 h. P. falciparum luciferase growth in erythrocytes, 48 h. Potency, µM (series often up to 28.7 µM), inactives show at the highest dose activity change, negative = inhibition, usual class: inhibitors. actives 5.9% (n = 310,000); further: potency means the concentration at half of the fitted maximal effect
#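 Cell-based growth assay: transgenic P. falciparum expressing firefly luciferase, cultured in red cells within RPMI 1640 containing 0.5% w/v Albumax, 24 mM bicarbonate and gentamycin. A drop in luciferase activity indicates inhibition.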
# Pf growth 96h: P. falciparum growth inhibition at 96 hours. P. falciparum luciferase reporter growth, 96 h. Potency, µM (series often up to 28.7 µM), without a hit: top-dose activity change, negative = inhibition, hits mostly inhibitors. actives 6.9% (n = 320,000); further: potency means the concentration at half of the fitted maximal effect
#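 Two-generation exposure (96 h) targets delayed-death phenotype. Reporter parasites carrying integrated firefly luciferase, in red cells at 2% hematocrit and 0.05% parasitemia final, kept at 37 C, 5% CO2; luminescence loss indicates inhibition.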
# HCV inh: inhibitors of hepatitis C virus infection; Huh7.5.1 HCVcc-Cre infection, luciferase reporter, 44 h; Potency, µM (highest dose often 41.8 µM), for the others: top-dose activity change, negative = inhibition, actives largely listed as inhibitors; actives 3.4% (n = 340,000); further: potency means the concentration at half of the fitted maximal effect
#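 Luciferase read-out (15 sec integration) after a 15 min room-temperature substrate step quantifies HCVcc-Cre infection. Cells, 1,000 per well, had compound added 4 h post-plating, then virus at ~0.5 moi, and were cultured 44 h.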
# * marks the source's active call; other numbers are inactive results; u = inconclusive; x = not tested or not shown. Compounds with a hit are over-represented: about 13% of the library has one in this group of screens. Unless noted, the call rests on the fitted dose curve; in most records, active means well fitted inhibition curve with a large enough effect; inconclusive means small, poorly fitted or top-dose-only effect, or another doubt; inactive means no such curve, though single readings can be large or run the other way. On the % scale 0 is the no-effect control and ±100 the full control effect.
SMILES,HCMV antiviral,Pf growth 48h,Pf growth 96h,HCV inh
Cc1c(O)c(CN(C)C)cc2c1oc(=O)c1ccccc12,-36.0,4.15µM*,2.08µM*,-13.8%
C=CC[C@@H](CC(=O)N(CCO)Cc1ccccc1)C(=O)NC[C@@H](OC(=O)[C@@H](CC=C)CC(=O)OC(C)(C)C)c1ccccc1,-9.4,x,x,10µM*
COc1ccc2nc(C)cc(SCC(=O)N/N=C/c3ccc(O)cc3O)c2c1,-20.6,u,-3.0%,12.6µM*
COc1cc(CCC(C)=O)ccc1OC(=O)c1c(-c2c(F)cccc2Cl)noc1C,-28.0,x,x,x
N/C(=N\OC(=O)c1cccc(Cn2cc(C(F)(F)F)ccc2=O)c1)c1ccc(Cl)cc1,-64.5*,u,u,-14.5%
COc1ccc(NC(=O)c2cc3c(=O)n(Cc4cccnc4)ccc3nc2C)c(OC)c1,-5.4,x,x,x
Cc1ccc(Cn2c(CNC(=O)CCc3ccccc3)nc3cccnc32)cc1,-34.4,x,x,x
Cc1cc(C(F)(F)F)n(-c2nc(C(=O)NN)cs2)n1,87.4,19.8%,7.38µM*,-0.7%
Cc1noc(C)c1S(=O)(=O)NCCCN1CCN(Cc2ccccc2)CC1,x,9.6%,4.65µM*,-8.7%
O=C(Nc1ccc(F)c(Cl)c1)C1CCN(c2ncccn2)CC1,-14.7,x,x,x
CCOC(=O)c1noc2nc(C)n(CC(=O)Nc3ccc(OC)c(Cl)c3)c(=O)c12,12.2,x,x,x
CC(=O)c1ccc(OCCCOc2cccc3cccnc23)cc1,17.4,u,36.4%,-13.1%
O/N=C/c1cn(-c2ccccc2)nc1-c1ccc2c(c1)OCCO2,-10.8,u,56.4%,-15.2%
CCOC(=O)c1cnn2c(C(F)(F)F)cc(-c3ccco3)nc12,28.7,1.8%,1.6%,-18.6%
COc1cccc(/C=N/n2c(-c3ccco3)nc3ccccc3c2=O)c1,-64.4*,30.1%,x,u
CCCCCCC(=O)N(O)C1CC(=O)N(c2ccc(Br)cc2)C1=O (centres undefined),35.6,13.1µM*,2.5%,-17.6%
COc1ccc(N2CCN(C(=O)CC3NC4CCCCC4NC3=O)CC2)cc1 (centres undefined),u,2.4%,11.7µM*,-0.9%
CN(C)C/C=C(/c1ccc(Br)cc1)c1cccnc1,-1.7,12µM*,15.1µM*,u
CC1=C(n2nnc([N+](=O)[O-])n2)C(c2cccnc2)C(C#N)=C(N)O1 (centres undefined),25.1,13.1µM*,u,-15.1%
COc1cc(Br)c(-c2sc(Nc3ccccc3)n[n+]2-c2ccc(F)cc2)cc1OC,-18.5,1.85µM*,3.7µM*,3.1%
COc1cc([C@@H]2c3cc4c(cc3[C@H](O)[C@H]3COC(=O)[C@H]23)OCO4)cc(OC)c1OC,x,14.7µM*,1.07µM*,u
COc1ccc(/C=N/n2c(-c3ccco3)nc3ccccc3c2=O)cc1,-38.0,-26.7%,u,-23.7%
CCCC(O)(CCC)C(=O)NN(C(=O)CCl)c1ccccc1,-81.2*,u,-94.5%,u
OC(COCc1ccc(Cl)cc1)CN1CCCCC1 (centres undefined),4.9,17.4%,u,-23.4%
N=c1c2c(n(Cc3cccc(Cl)c3)c3c1CCC3)CCCC2,-94.5*,0.262µM*,-106.8%,25.1µM*
SMILES,HCMV antiviral,Pf growth 48h,Pf growth 96h,HCV inh
COc1cccc2c1-c1c(O)cccc1C2=O,-2.9,-2.4%,5.7%,1.0%
COc1ccc2c3c1O[C@H]1[C@@H](O)C=C[C@H]4C(C2)NCCC341 (some centres undefined),x,-12.3%,0.169µM*,x
O=S(=O)(NCCc1ccccc1)c1ccc(S(=O)(=O)N2CCCCC2)cc1,12.8,x,u,5.7%
COc1cc(C(=O)ON=C2C=C(C)C(=O)C(C)=C2)cc(OC)c1OC,-62.1*,-24.5%,30.3%,16.8%
CCCOc1ccc(C(O)(CCC)CCN2CCCCC2)cc1 (centres undefined),-17.0,-13.6%,-21.8%,8.91µM*
CCc1ccccc1NC(=O)N(C)CCc1c(C)nn(C)c1C,15.1,x,x,x
CCOC(=O)c1c(NC(=O)C(F)(OC)C(F)(F)F)sc2c1CCN(C)C2 (centres undefined),28.3,u,10.4µM*,u
COc1ccccc1CNCC(=O)Nc1cc(S(=O)(=O)N2CCCCCC2)ccc1Cl,-23.0,9.28µM*,u,u
CCc1ccc(-n2c(=O)c3c4c(sc3n(CC(=O)N3CCC(C)CC3)c2=O)CCC4)cc1,-5.5,x,x,x
CCOC(=O)c1ccc2c(c1)[n+](CC)c(C)n2-c1ccccc1,-32.6,u,u,-5.9%
CCOC(=O)Cn1c(=O)oc2cc(S(=O)(=O)N3CCN(c4cc(C)ccc4C)CC3)ccc21,-5.7,x,x,x
Cc1noc(C)c1C(=O)OCC(=O)c1c[nH]c2ccccc12,17.3,9.28µM*,u,-9.9%
CC(C)CCNC(=O)c1cnn2c(C(F)(F)F)cc(-c3ccco3)nc12,-24.1,u,9.28µM*,u
CC(C)(C)OC(=O)NNC1CC(=O)N(c2ccccc2F)C1=O (centres undefined),-71.4*,u,u,3.1%
CC(C)NC(=O)c1ccc(COc2cc(Cl)ccc2Cl)o1,8.6,u,14.6%,11.2µM*
CCOc1ccc(NCc2nc3ccccc3n2CCOc2ccccc2)cc1,-10.1,79.1%,6.57µM*,u
Cc1oc(-c2ccc(C(=O)NCc3ccc(N(C)C)cc3)cc2)nc1COc1ccccc1,2.0,x,x,x
Cc1cc(C)n(C(C)CC(=O)Nc2ccc(C)c(N(C)C)c2)n1 (centres undefined),-13.8,x,x,x
O=S(=O)(c1ccccc1F)N1CCN(C(=S)NCc2ccccc2)CC1,-31.3,3.7µM*,2.62µM*,-3.9%
N#Cc1ccc(Sc2nc3ccccc3[nH]2)cc1C#N,-76.9*,15.1%,34.5%,-5.0%
COC(=O)C1=C(c2ccc(C(C)=O)cc2)C[C@@H]2CC[C@H]1N2C(=O)N1CCC(O)(c2ccc(Cl)cc2)CC1,-16.8,10.4µM*,u,u
COc1ccc(/C=N\NC(=O)CCN2CCN(c3ccccc3)CC2)cc1OC,9.8,-4.1%,31.1%,29.1%
COc1ccccc1C(=O)NCC(=O)N/N=C/c1cccc(Cl)c1,-22.9,5.1%,2.08µM*,-1.6%
O=C(CSc1ncc2c(n1)-c1ccccc1N(Cc1ccc(F)cc1)S2(=O)=O)c1ccc(Cl)cc1,2.2,x,x,x
O=S(=O)(Cc1cc(NCc2ccccc2)nc(-c2ccccn2)n1)c1ccccc1,u,u,8.28µM*,u
Cc1cccc2cc(CN(Cc3ccc(F)cc3)Cc3nnnn3C3CCCC3)c(=O)[nH]c12,-20.0,-8.8%,153.4%,0.4%
C=CCn1c(O)c(C(C)=Nc2ccc(N(CC)CC)cc2)c(=O)[nH]c1=O,39.1,u,u,u
O=C(Nc1nc2ccccc2s1)c1ccc([N+](=O)[O-])o1,u,-11.2%,u,u
Cc1cc(C)c(-c2csc(NC(=O)c3n[nH]c(=O)c4ccccc34)n2)c(C)c1,-72.7*,1.5%,u,u
Cc1c(Cl)cccc1NC(=O)c1ccc2nc(C(C)C)oc2c1,17.4,x,x,x
